# In all, about 33,000 sequences were measured (“E-score (-0.5 to 0.5)”: median about -0.012, highest 2% from about 0.29 on). Many of the other results were omitted from the sample, so the highest values are more common in it than they were.
# Target: T1, Ybr033w (UniProt P38073)
# T1 sequence: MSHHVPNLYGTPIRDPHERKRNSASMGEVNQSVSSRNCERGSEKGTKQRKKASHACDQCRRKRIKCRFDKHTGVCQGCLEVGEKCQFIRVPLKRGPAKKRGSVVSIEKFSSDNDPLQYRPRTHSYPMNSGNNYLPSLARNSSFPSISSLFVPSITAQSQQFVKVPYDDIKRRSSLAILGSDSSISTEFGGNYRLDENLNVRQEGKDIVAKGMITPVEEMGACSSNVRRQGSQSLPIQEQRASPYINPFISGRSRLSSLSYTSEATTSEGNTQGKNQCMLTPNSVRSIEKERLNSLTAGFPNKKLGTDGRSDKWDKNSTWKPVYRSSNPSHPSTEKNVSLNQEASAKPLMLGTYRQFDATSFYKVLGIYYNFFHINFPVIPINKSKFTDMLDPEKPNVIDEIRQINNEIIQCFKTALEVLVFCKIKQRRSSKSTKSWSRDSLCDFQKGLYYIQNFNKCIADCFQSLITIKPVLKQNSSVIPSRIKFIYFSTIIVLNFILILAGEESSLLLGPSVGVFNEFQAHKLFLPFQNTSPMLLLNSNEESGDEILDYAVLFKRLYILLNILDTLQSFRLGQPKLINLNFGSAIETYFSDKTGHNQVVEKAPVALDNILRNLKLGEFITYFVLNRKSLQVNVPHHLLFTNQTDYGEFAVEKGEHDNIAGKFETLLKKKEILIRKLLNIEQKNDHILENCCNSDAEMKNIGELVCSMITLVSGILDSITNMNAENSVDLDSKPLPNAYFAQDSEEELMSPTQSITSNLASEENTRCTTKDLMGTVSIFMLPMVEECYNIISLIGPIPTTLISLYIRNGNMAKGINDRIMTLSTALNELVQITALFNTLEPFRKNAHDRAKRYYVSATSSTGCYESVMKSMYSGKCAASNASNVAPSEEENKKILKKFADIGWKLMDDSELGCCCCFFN
# Assay: PBM E-score (8-mer binding enrichment) (E-score (-0.5 to 0.5)); higher = stronger / more preferred TF binding
# Settings: protein concentration: 200 nM; construct: GST-full length
# Method: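 Universal 'all 10-mer' protein binding microarrays (Agilent AMADID 015681) probed with GST-tagged S. cerevisiae TFs (full-length or DBD) made by in vitro transcription/translation (PURExpress), about 100-200 nM. Bound TF was detected with fluorescent anti-GST. Each ungapped 8-mer (which stands for itself and its reverse complement) is scored by the PBM enrichment score (E-score), a modified Wilcoxon-Mann-Whitney statistic from -0.5 to +0.5, computed with the Universal PBM Analysis Suite. Scale: above 0.35 generally sequence-specific binding.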
row,Sequence,PBM E-score
1,AATTAAAC,0.377
2,ATAAAGTG,0.244
3,CAGGCTGA,-0.237
4,TAAGTTAA,0.206
5,ATTAATGA,0.354
6,ACAAAAGT,0.0857
7,AATTGATC,0.354
8,AGCCAGGG,-0.362
9,CTATTCCA,0.17
10,AAAAATTA,0.302
11,AATTAAAT,0.276
12,GAAATTGC,0.0471
13,ACAGTCGT,-0.164
14,AACTAGAC,0.0442
15,ATTTAGTC,0.0709
16,AGCACACA,-0.0313
17,AGAAATAG,0.227
18,GTCTATCA,0.0657
19,AACTAATA,0.298
20,AAAAATTT,0.283
21,AATATTGA,0.329
22,AGTTGTAT,0.0541
23,TGTCCACA,0.134
24,GGTTAAAA,0.0924
25,AATGCCAA,0.112

row,Sequence,PBM E-score
1,AGTTGCTC,-0.15
2,AGTGAAGC,-0.0225
3,AGTATTTG,0.159
4,CTAGTAAA,0.242
5,GATTGTAC,0.0766
6,AGACTGTA,-0.175
7,ACGGAAAA,0.422
8,CCTAAATA,0.118
9,TTCTAGAA,0.102
10,TCGACCGA,-0.0438
11,ATCGTTCC,-0.196
12,GAAAAATA,0.397
13,ATACAAAA,0.311
14,AAAATAAT,0.319
15,CCCGCCTC,-0.17
16,ATCATGAC,0.0647
17,GTAAACAC,0.0587
18,TCAGAGCA,-0.114
19,CAAAAATG,0.157
20,CCCCACAA,-0.229
21,CGTTAAAA,-0.0301
22,GAAATAAC,0.159
23,TATATTGA,0.275
24,CCGGATAC,-0.0612
25,CAATAATC,0.171

row,Sequence,PBM E-score
1,ATCTTGAA,0.187
2,ATTATTTG,0.335
3,ACTACTAC,0.153
4,ACTATTAG,0.111
5,AACCTGGT,0.0823
6,AACAAGTG,0.127
7,GAGTAATC,0.132
8,AAGCGCAG,0.127
9,CCCATCAA,0.101
10,CATTTCTC,0.176
11,CAAAGACA,0.0541
12,GATTAATA,0.328
13,AATCCATC,0.14
14,CAAGCCAG,-0.0473
15,GTAATCTA,0.207
16,AACTAACT,0.126
17,CTAGAGGA,-0.102
18,ACTATCCG,0.16
19,ATACAAGC,0.209
20,ATTTAGTA,0.376
21,TAACTATA,0.242
22,ATATTCGG,0.0327
23,AGGCAGTG,-0.0313
24,AAGATTAA,0.289
25,CGGGTAGA,-0.0322

row,Sequence,PBM E-score
1,AGTTATTC,0.345
2,AGATTAAT,0.284
3,ATTATGTG,0.11
4,TCCATCAA,0.312
5,AGGGAACA,0.249
6,AATTTTAA,0.285
7,AAGTTAGA,0.235
8,AACAGATA,0.096
9,ACAAAAAC,0.243
10,CTAGACCC,-0.194
11,AAAAAAAT,0.248
12,AGCGCTTC,0.016
13,TATATACA,0.24
14,CATTGAAA,0.29
15,CTATATAG,0.0604
16,AGGATTTA,0.228
17,ATAAATCA,0.223
18,ATAATACG,0.187
19,GATATGGC,-0.161
20,ATACAAAG,0.298
21,CAATAAGC,0.0395
22,GTGCTGGA,-0.0549
23,CAATTTCA,0.0349
24,AAATTAAT,0.314
25,ATTGTCTA,0.144

row,Sequence,PBM E-score
1,TCCGGAAA,0.298
2,CCCAGTGA,-0.194
3,CTAATAAC,0.216
4,ACGCGACT,-0.174
5,GCTAATTA,0.175
6,ATTCCGAA,0.32
7,AACTCTGG,-0.0682
8,ACACTGGG,-0.161
9,AAACTGGA,0.0838
10,GGAACACA,0.149
11,CGCCCCAA,-0.118
12,GAAATTAA,0.294
13,AATACAAA,0.302
14,AAATAGAT,0.289
15,ACTAGTCT,-0.0233
16,ATGGGATC,-0.0796
17,GAAAAACA,0.295
18,AATATCGT,0.33
19,AATTAGTC,0.212
20,CAGGAACA,0.401
21,GGGTATGA,0.0197
22,TAACCTCA,0.0768
23,CGATGCGC,0.0464
24,CTGAACAG,0.00549
25,ATTAAATG,0.347

row,Sequence,PBM E-score
1,TATTAAAA,0.312
2,CTTATATA,0.334
3,AATTGTTC,0.339
4,ATTCAGAC,0.0909
5,AATATATT,0.411
6,AAATTATT,0.417
7,ACCAGTAT,-0.104
8,GTCCACAA,0.0077
9,GCTAGTAA,-0.014
10,AGTAATAT,0.336
11,ACAATATC,0.293
12,CTACTGGC,-0.052
13,CGAACAAC,0.077
14,CCCGGGAG,-0.0399
15,CAGGGAAC,0.0159
16,AGTTGGAA,0.124
17,ACGGGCAT,-0.108
18,ATCAATAA,0.321
19,ATAATTCA,0.241
20,TCCAATCA,0.0621
21,CACCTAGC,-0.236
22,TGACTAAA,0.0305
23,GCGGGGAC,-0.22
24,CAACCTTA,0.14
25,TACTACCA,0.106

row,Sequence,PBM E-score
1,TAGATTAA,0.312
2,CTCTGCGA,-0.0389
3,AATTGCCT,0.0818
4,ATAGTAAA,0.277
5,CGCCCAGA,-0.174
6,ATAATCCG,0.383
7,AATTATTG,0.274
8,GGGTCCTA,-0.279
9,CATAGCTC,-0.153
10,AGACAGGA,0.246
11,AGAAAATC,0.232
12,TATTTGAA,0.255
13,AAGAATGC,0.142
14,ATTAAGCC,0.0562
15,TCTGTCCA,-0.0429
16,GAATACTA,0.204
17,CTGGCCTA,-0.0592
18,GGCTCCAC,-0.267
19,TGTTAAAA,0.226
20,ATGCCTAC,-0.0813
21,CGCTCATC,-0.0261
22,AAATTAGG,0.138
23,CATAAATA,0.169
24,CATATTGA,0.0393

# Source: the supplement of paper PMC3334620
